From PubChem BioAssay (NCI) come the findings set out here.

Among the test systems are DU-145 prostate; K-562 leukemia; MALME-3M melanoma; MDA-MB-231 breast; RXF 393 renal; SF-268 CNS; SF-295 CNS; SF-539 CNS; UACC-257 melanoma; M14 melanoma; HCT-15 colon; HT29 colon; SNB-75 CNS; SNB-19 CNS; U251 CNS; PC-3 prostate; SK-MEL-5 melanoma; UACC-62 melanoma; LOX IMVI melanoma; SK-MEL-28 melanoma.
Holding throughout (assay): NCI-60 one-dose screen, 48 h (100 = growth as untreated, 0 = no growth, -100 = all killed)
Common to all, as to settings: 10 µM

This is part of a sample that, as a whole, favours compounds with a hit. Of some 83,000 tested, about 20% had one in any assay.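 Single-dose data. Exposure time 48 hours. Values below 10 considered active.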 Values without a mark were called inactive. Calls of active or inactive are those of the source.

Consider `CN(C)c1ccc2c(c1)OC(N)=C(C#N)C2c1ccc2c(c1)CCO2` (stereo not given), for which the growth in the test with DU-145 prostate was 26.7%; in the test with K-562 leukemia it was 17%; in the test with MALME-3M melanoma, 87.5%; in the test with MDA-MB-231 breast, 21.7%; with RXF 393 renal, 23.5%; in the test on SF-268 CNS, 47.7%. In addition, the growth was -3.28% (active) in the test with SF-295 CNS; -0.663% (active) in the test with SF-539 CNS; 58% in the test on UACC-257 melanoma; 10% in the test on M14 melanoma; 18% in the test with HCT-15 colon; 9% (active) in the test on HT29 colon. The growth in the test on SNB-75 CNS is 40.8%; with SNB-19 CNS, 31.4%; in the test with U251 CNS, 21.7%; in the test on PC-3 prostate it was 24.1%; in the test with SK-MEL-5 melanoma, 10.3%; in the test with UACC-62 melanoma it was 34.8%. The growth is 29% in the test with LOX IMVI melanoma and 57.6% in the test on SK-MEL-28 melanoma.
Take `Nc1nc2c(ncn2C2OC3COP(=O)(O)OC4C(COP(=O)(O)OC2C3O)OC(n2cnc3c(N)ncnc32)C4O)c(=O)[nH]1` (stereo not given): the growth with DU-145 prostate was 107%; with K-562 leukemia, 92.5%; in the test on MALME-3M melanoma it was 106%; in the test on MDA-MB-231 breast, 114%; in the test with RXF 393 renal it was 114%; in the test with SF-268 CNS, 102%. Also, the growth in the test with SF-295 CNS is 96.9%; in the test with SF-539 CNS, 0.807% (active); in the test on UACC-257 melanoma, 112%; in the test on M14 melanoma, 106%; in the test on HCT-15 colon, 106%; with HT29 colon, 97.4%. The growth was 104% in the test on SNB-75 CNS; 93.5% with SNB-19 CNS; 110% in the test with U251 CNS; 108% with PC-3 prostate; 106% in the test on SK-MEL-5 melanoma; 103% in the test on UACC-62 melanoma. For the same compound, the growth in the test on LOX IMVI melanoma is 90.2%; in the test on SK-MEL-28 melanoma, 113%.
As for `Cc1cc(C)c(C(=O)OC(C)CNC2CCCCC2)c(C)c1` (stereo not given), the growth is 106% with DU-145 prostate; 81.2% with K-562 leukemia; 108% in the test with MALME-3M melanoma; 102% in the test on MDA-MB-231 breast; 105% in the test with RXF 393 renal; 99.7% in the test with SF-268 CNS. Moreover, the growth is 97.7% in the test with SF-295 CNS; 99.2% in the test with SF-539 CNS; 97.7% in the test with UACC-257 melanoma; 90.5% in the test on M14 melanoma; 97.5% with HCT-15 colon; 90.5% in the test on HT29 colon. The growth was 92.1% in the test with SNB-75 CNS; 97.5% with SNB-19 CNS; 97.8% in the test on U251 CNS; 93.9% in the test on PC-3 prostate; 101% with SK-MEL-5 melanoma; 103% in the test on UACC-62 melanoma. The growth in the test with LOX IMVI melanoma is 88.3%; in the test with SK-MEL-28 melanoma, 105%.
Take `CCCCCCCC/C=C/CCCCCCCCC1=NCCN1CCO`: the growth in the test on DU-145 prostate was 84.7%; in the test on K-562 leukemia it was -11.8% (active); in the test on MALME-3M melanoma it was 85.8%; in the test on MDA-MB-231 breast it was 68.3%; with RXF 393 renal it was 56.8%; in the test on SF-268 CNS it was 77.3%. Also, the growth with SF-295 CNS was 39.6%; in the test with SF-539 CNS it was 75.6%; in the test on UACC-257 melanoma, 83.5%; with M14 melanoma, 74%; with HCT-15 colon, 59.2%; with HT29 colon it was 19.7%. The growth is 57.3% with SNB-75 CNS; 92.8% in the test on SNB-19 CNS; 54.1% with U251 CNS; 46.2% in the test on PC-3 prostate; 85.6% with SK-MEL-5 melanoma; 90.5% with UACC-62 melanoma. Also, the growth is -7.51% (active) with LOX IMVI melanoma and 90.5% in the test on SK-MEL-28 melanoma.
As for `C[C@@H]1C(=O)N(C[C@H](Cc2ccccc2)NC(=O)OCc2ccccc2)[C@]1(Cc1ccccc1)C(=O)OCc1ccccc1`, the growth in the test on DU-145 prostate is 78.2%; in the test with K-562 leukemia, 26.1%; in the test on MALME-3M melanoma, 35.9%; in the test on MDA-MB-231 breast, 58.8%; with RXF 393 renal it was 42.2%; in the test with SF-268 CNS, 52.2%. Moreover, the growth with SF-295 CNS is 30%; with SF-539 CNS, 64.6%; with UACC-257 melanoma, 32.1%; in the test with M14 melanoma, 40.7%; in the test on HCT-15 colon, 39.3%; with HT29 colon it was 43.7%. Also, the growth was 52.5% with SNB-75 CNS; 56.7% in the test with SNB-19 CNS; 35.2% with U251 CNS; 10.4% in the test on PC-3 prostate; 13.2% with SK-MEL-5 melanoma; 40.7% in the test on UACC-62 melanoma. Besides, the growth in the test on LOX IMVI melanoma was 36.5%; with SK-MEL-28 melanoma, 66.9%.
For `O=C(Nc1cccc(C(F)(F)F)c1)C(Cl)Cl`, the growth is 98.3% in the test with DU-145 prostate; 102% with K-562 leukemia; 94.7% in the test on MALME-3M melanoma; 127% in the test on MDA-MB-231 breast; 104% with RXF 393 renal; 99.4% with SF-268 CNS. Besides, the growth in the test with SF-295 CNS was 90.4%; with SF-539 CNS it was 93.8%; with UACC-257 melanoma, 98%; in the test with M14 melanoma, 98.8%; in the test with HCT-15 colon, 94%; with HT29 colon it was 92.2%. Moreover, the growth in the test on SNB-75 CNS was 91.3%; in the test with SNB-19 CNS it was 99%; in the test with U251 CNS, 102%; with PC-3 prostate it was 95.1%; in the test with SK-MEL-5 melanoma it was 103%; in the test with UACC-62 melanoma, 105%. In addition, the results for the growth in the test with LOX IMVI melanoma and in the test on SK-MEL-28 melanoma were 101% and 104%, respectively.
Turning to `COc1ccc(-c2nsc3c2NC(=O)CC3c2cccc(Cl)c2)cc1` (stereo not given), the growth in the test with DU-145 prostate is 23.7%; in the test on K-562 leukemia, 10.4%; in the test on MALME-3M melanoma, 26.2%; in the test on MDA-MB-231 breast, 51.6%; in the test with RXF 393 renal, -1.29% (active); in the test on SF-268 CNS, 57.2%. Besides, the growth with SF-295 CNS is 5.03% (active); in the test with SF-539 CNS, -14.1% (active); in the test on UACC-257 melanoma it was 45%; with M14 melanoma, 19.2%; in the test on HCT-15 colon, 27.7%; in the test with HT29 colon it was 2.95% (active). Besides, the growth with SNB-75 CNS was -0.284% (active); with SNB-19 CNS, 54.3%; in the test with U251 CNS it was 35%; in the test on PC-3 prostate, 15.7%; in the test on SK-MEL-5 melanoma it was 23%; in the test with UACC-62 melanoma, 41.6%. For the same compound, the growth in the test on LOX IMVI melanoma was 43.7%; in the test on SK-MEL-28 melanoma, 49.8%.
`O=c1cc(CSc2nnc(-c3ccccc3)n2-c2ccc(F)cc2)c2ccc3ccccc3c2o1`: the growth in the test with DU-145 prostate was 109%; with K-562 leukemia, 82.9%; with MALME-3M melanoma it was 97%; in the test with MDA-MB-231 breast, 91.1%; in the test with RXF 393 renal, 108%; in the test with SF-268 CNS, 93.8%. Besides, the growth with SF-295 CNS is 95.9%; in the test with SF-539 CNS, 98.7%; with UACC-257 melanoma it was 103%; in the test with M14 melanoma it was 102%; in the test with HCT-15 colon, 98.2%; with HT29 colon it was 96.4%. Moreover, the growth in the test with SNB-75 CNS is 92.9%; in the test with SNB-19 CNS, 99.1%; with U251 CNS, 98.8%; in the test on PC-3 prostate, 79%; in the test on SK-MEL-5 melanoma, 79%; with UACC-62 melanoma it was 83.2%. For the same compound, the growth was 90.3% in the test with LOX IMVI melanoma and 104% with SK-MEL-28 melanoma.
